From PubChem
Compounds with a hit are over-represented: about 1.7% of the library has one in this group of screens.
Vif imaging: HIV Vif self-association inhibitors, primary screen, imaging, HEK293T, single point. inhibition, % at 7.49 µM. hit rate 0.35% among 340,000. HEK293T cells, Vif self-association by quenched fluorescence, 24 h. AID 602346, 2012; in the data active = inhibition above about 50%, passing the limit was not always enough
CFTR F508del cor: F508del CFTR correction, initial screen, CFBE line, single point; CFBE cells, YFP halide quenching; stimulated with forskolin plus potentiator P3; % fluorescence drop versus neutral controls; activity (quench increase), % at 7.58 µM; hit rate 0.36% among 350,000;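 active = mean added fluorescence quench of at least 8% versus neutral control, with both replicates also reaching 8%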;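 note: cells transiently co-express mutant CFTR-F508del with the halide-sensitive YFP; corrector assay measuring rescue of mutant channel to the surface after 24 h compound exposure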
FGF22 binding: binders of human FGF22 protein, primary screen, FGF22 synaptogenesis inhibitor project, biophysical, thermal shift, single point; Fibroblast growth factor 22 (Homo sapiens), Q9HCT0; recombinant FGF22 thermal shift, SYPRO orange fluorescence; percent of sucrose octasulfate shift, DMSO zero; activity (Tm shift, normalised), % at 9.99 µM; hit rate 1.5% among 340,000;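 active = mean Tm shift, scaled 0 neutral to 100 positive control, at about 1.3% or above, every replicate too, limit read from the data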
Target sequence (Q9HCT0 whole entry, looked up): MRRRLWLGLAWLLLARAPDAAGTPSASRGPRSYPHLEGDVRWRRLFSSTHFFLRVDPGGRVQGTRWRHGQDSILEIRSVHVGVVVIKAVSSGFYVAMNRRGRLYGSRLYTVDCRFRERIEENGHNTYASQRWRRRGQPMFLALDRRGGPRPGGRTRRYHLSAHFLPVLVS
Starred values were filed as active, the others as inactive; · = no result shown.

SMILES	Vif imaging	CFTR F508del cor	FGF22 binding
COc1ccc(/C=c2\s/c(=C/C(=O)c3ccc(C)cc3)[nH]c2=O)c(OC)c1	96.6*	·	-0.3
COc1ccc(NC(=O)Nc2ccc3c(c2)C(=O)N([C@@H](C)CO)C[C@H](C)[C@H](CN(C)C(=O)NC2CCCCC2)OCCCC[C@@H](C)O3)cc1	·	-0.1	0.1
C[C@@H]1CN([C@@H](C)CO)C(=O)c2cc(C3=CCCC3)cnc2O[C@@H]1CN(C)C(=O)c1ccncc1	·	-1.1	0.1
Cc1ccc(OCCNC(=O)c2cccc(S(=O)(=O)NCc3ccccc3)c2)cc1	-4.2	10.3*	0.1
Cc1cccc(C(=O)N[C@H](C(=O)Nc2nc3ccccc3[nH]2)C(C)C)c1	78.5*	2.8	0.4
O=C(O)CNC(=O)c1ccccc1F	-6.9	·	·
CC(C)(C)NC(=O)C(c1ccc(O)cc1)N(Cc1ccc2c(c1)OCO2)C(=O)CCl (configuration not stated)	79.8*	-4.5	0.1
CCNC(=O)N1CCN(c2ccc(N3CCN(Cc4ccccc4)[C@H](C)C3)c(C)c2)[C@@H](C)C1	·	-1.9	39.7*
CNC[C@H]1Oc2ccc(NC(=O)NC(C)C)cc2C(=O)N([C@@H](C)CO)C[C@H]1C	·	-0.8	-0.2
CCN(CC)Cc1oc(CO)cc(=O)c1O	-0.1	2.5	43.1*
CC(C)CNC(=O)c1cc([N+](=O)[O-])ccc1N1CCCCC1	-1.7	3.8	43.2*
O=C(O)c1ccc(N/N=C/C=C/c2ccccc2[N+](=O)[O-])cc1	54.0*	1.4	0.0
O=C(Nc1ccncc1)c1ccc(Cl)c(Cl)c1	-3.0	1.0	-0.1
O=C1OC[C@@H]2CCCN2C(=O)[C@@H](CC(=O)N(CCO)Cc2ccccc2)C/C=C\C[C@@H]1Cc1ccc(F)cc1	-3.3	-1.1	44.3*
O=c1cc(CO)oc(CN2CCCC2)c1O	-1.0	·	·
NC(=O)[C@@H]1CCCN1Cc1nc(-c2cccs2)no1	-2.1	2.9	0.9
CO[C@H]1CN(C)C(=O)c2cc(NC(=O)Nc3cc(F)ccc3F)ccc2OC[C@H](C)N(C(=O)c2cnccn2)C[C@@H]1C	·	-0.6	-0.2
C[C@H](CO)N1C[C@H](C)[C@@H](CN(C)S(=O)(=O)c2cn(C)cn2)Oc2ccc(NC(=O)NC3CCCCC3)cc2CC1=O	·	-1.7	0.2
Cc1noc(C)c1NC(=O)N(C)C[C@@H]1Oc2c(NS(=O)(=O)c3cccs3)cccc2C(=O)N([C@@H](C)CO)C[C@H]1C	·	-0.8	-0.4
CC(=O)c1cccc(NC(=S)NCCc2ccc(F)cc2)c1	4.5	-2.3	43.9*
O=C(NCc1ccccc1)C1Cc2c(-c3cccc(F)c3)ccnc2O1 (configuration not stated)	13.1	9.1*	-0.3
COc1ccc(C(=O)COC(=O)C2CCCN2C(=O)C23CC4CC(CC(C4)C2)C3)cc1 (configuration not stated)	-0.2	-1.6	43.2*
CC(C)C1Nc2ccc(C(=O)NCCCN3CCOCC3)cc2NC1=O (configuration not stated)	54.6*	·	·
CO[C@H](CN(C)Cc1ccc2c(c1)OCO2)[C@H](C)CN(C(=O)Nc1ccc(F)cc1)[C@@H](C)CO	·	0.7	0.2
COCC(=O)Nc1ccc2c(c1)C(=O)N(C)C[C@@H](OC)[C@@H](C)CN(Cc1ccccc1F)[C@H](C)CO2	·	3.6	0.1
SMILES	Vif imaging	CFTR F508del cor	FGF22 binding
Fc1ccc(Nc2nc3ccccc3s2)cc1	0.5	1.1	42.4
N#C/C(=C(/O)c1ccc(Br)s1)c1nc2ccccc2[nH]1	1.1	10.0*	0.0
C[C@@H]1CN([C@@H](C)CO)C(=O)c2cc(-c3cccnc3)cnc2O[C@H]1CN(C)C(=O)C1CCOCC1	·	0.3	-0.4
O=C(c1[nH]ncc1-c1ccccc1)C1CO1 (configuration not stated)	-7.1	-2.4	-0.2
COC(=O)C[C@@H]1C[C@@H]2c3cc(N(C)C)ccc3O[C@@H]2[C@@H](CO)O1	·	1.3	-0.8
C[C@H]1CN([C@@H](C)CO)C(=O)Cc2cc(NC(=O)C3CC3)ccc2O[C@H]1CN(C)S(C)(=O)=O	·	-2.0	0.0
C[C@H](CO)N1C[C@H](C)[C@@H](CN(C)S(=O)(=O)c2ccc(F)cc2)OCCCC[C@H](C)Oc2ccc(NS(=O)(=O)c3ccccc3)cc2C1=O	·	2.9	-0.7
COc1ccccc1C=NNC(=O)C(=O)NN=Cc1ccccc1OC	-0.4	-0.2	43.3*
O=C(N[C@H]1CC[C@H](CC(=O)N2CCc3ccccc3C2)O[C@H]1CO)C1CCC1	·	1.9	-0.2
O=C(NCc1ccccc1)C(c1ccccc1)N(C(=O)c1csnn1)c1ccccc1 (configuration not stated)	16.4	0.1	42.9*
Nc1ccccc1-c1nnc(SCC(=O)Nc2ccccc2OC(F)F)[nH]c1=O	15.3	3.2	43.3*
O=C(Cn1nnc(-c2ccc(F)cc2)n1)N1CCCCC1	2.8	0.7	0.1
CC(CSc1n[nH]c(=S)s1)c1ccccc1 (configuration not stated)	-3.0	1.2	-0.2
CCOCCCNC(=O)C(c1ccc(Cl)cc1)N(Cc1ccc2c(c1)OCO2)C(=O)CNC(C)=O (configuration not stated)	-1.6	7.5	-0.2
CCC(=O)Nc1ccc2c(c1)OC[C@@H](C)N(Cc1ccncc1)C[C@H](C)[C@H](OC)CN(C)C2=O	·	1.4	-0.3
COc1ccc(NC(=O)COC(=O)c2ccc(S(=O)(=O)N3CCCCCC3)cc2)c(OC)c1	-1.7	-2.1	0.1
CCCCC(=O)Nc1nnc(CCOC)s1	2.0	-2.3	42.9*
COCc1cn(CC[C@@H]2CC[C@H](NC(=O)CCN3CCCCC3)[C@H](CO)O2)nn1	·	2.8	0.0
COc1ccc(C(CC(=O)O)NS(=O)(=O)c2ccc(C)cc2)cc1OC (configuration not stated)	0.2	·	·
CCCN(CCC)c1ccc(CC(=O)NC(C)Cc2ccccc2)cc1 (configuration not stated)	4.5	·	0.6
CCC(=O)N1C[C@@H]2[C@H](c3ccccc31)[C@H](CO)N2C(=O)CC	·	0.8	-0.8
CCCNC(=O)Nc1ccc2c(c1)OC[C@H](C)N(Cc1ccc(-c3ccccn3)cc1)C[C@@H](C)[C@@H](OC)CN(C)C2=O	·	1.6	0.2
F[B-](F)(F)COCc1ccccc1C#Cc1ccccc1	·	1.5	1.2
C[C@H]1CN([C@@H](C)CO)C(=O)Cc2cc(NS(=O)(=O)c3cn(C)cn3)ccc2O[C@H]1CN(C)S(=O)(=O)c1ccc(Cl)cc1	·	2.3	-0.3
O=P1(Nn2cnnc2)C=C(c2ccccc2)OC(c2ccccc2)=C1	9.2	·	·
SMILES	Vif imaging	CFTR F508del cor	FGF22 binding
CC(=O)Nc1ccc(S(=O)(=O)NCC(=O)OCC(=O)NC(=O)C2CCCCC2)cc1	7.8	·	·
COC(=O)[C@@]1(CCS(=O)(=O)c2ccccc2)N=C(c2ccc(OCCCO)cc2)O[C@H]1c1ccccc1CN=[N+]=[N-]	·	3.0	-1.0
CC(=O)C1=C(O)C(=O)N(c2nccs2)C1c1ccccc1F (configuration not stated)	-5.0	-0.4	0.2
CC(C)C(=O)Nc1ccc2c(c1)C(=O)N(C)[C@H]1CC[C@H](CC(=O)NCCc3ccccc3)O[C@H]1CO2	·	-2.3	0.0
COc1ccc(/C=C2\SC(=O)N(CCNC(=O)C3=COCCO3)C2=O)cc1	-11.8	8.0*	0.2
O=[N+]([O-])c1ccc(Oc2ccc(S(=O)(=O)Nc3ccccc3)cc2)cc1	-9.1	·	·
